# High-throughput results (PubChem BioAssay)
# A selection: hits, their analogues and other compounds. The true share with any hit is near 6.2%.
# GRIN3A LBD mod – binders of NR3A ligand-binding domain, primary screen, biophysical, differential scanning fluorimetry, uHTS | 2.5% of 340,000 active | Glutamate receptor ionotropic, NMDA 3A (GRIN3A) ligand-binding domain | NR3A LBD differential scanning fluorimetry, Tm shift; 0% = protein alone, 100% = glycine-bound protein | Tm shift relative to glycine control, % at 25 µM | AID 1259313, 2017;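 active means melting temperature shift of at least 10% of the positive control shift, at one fixed dose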
# AI-2 QS mod – Vibrio harveyi AI-2 quorum sensing modulators, primary screen, JMH597 strain, luminescence/OD600 ratio | Vibrio harveyi JMH597 AI-2 luminescence/OD600 ratio, 9 h; stronger effect = lower value; strain lacks LuxN and CqsS sensors; 0 = neutral-control median | activity change, % at 7.5 µM | 0.4% of 300,000 active | AID 2094, 2009; in the data active means activity change below about -75%, passing the limit was not always enough; inconclusive means no clear call, values can overlap the other calls;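 further: luminescence divided by OD600 gain over 9 h not by final OD600 alone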
# Cardio protect – cardioprotection against H2O2-induced cell death, primary screen, uHTS, H9c2 cells, ATPLite luminescence; H9c2 cardiomyocytes, H2O2 injury protection, 2 h; protection from H2O2 cell death, % at 20 µM; 0.63% of 360,000 active;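 active means compounds giving at least 50% protection of heart cells from peroxide-induced death in the single-dose screen, raw or plate-pattern-corrected value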;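 further: 0% = DMSO wells with peroxide and 100% = DMSO wells without peroxide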
# Mot1-301 SUMO – yeast Mot1-301 growth rescue at high temperature, primary screen, SUMOylation pathway inhibitor project, S. cerevisiae, ATP luminescence, 38.5C; S. cerevisiae Mot1-301 growth rescue; percent above DMSO median, 100 means doubled; growth rescue, % at 18.8 µM; 1% of 320,000 active; AID 2716, 2010;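 active means every valid replicate shows activation above 250% relative to neutral control wells; inactive means the rest, any valid replicate at or below 250%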;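 further: OY570 slx delta 5 strain wells were the positive control but not used for scaling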
# AHR activator – AHR activators, primary screen, cell-based, luminescence, luciferase reporter, human; 2.5% of 320,000 active; AHR-responsive luciferase reporter cells; activation, % at 5 µM; AID 2796, 2010; Aryl hydrocarbon receptor (Homo sapiens), P35869; in the data active means activation above about 47%;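 further: 0% = vehicle wells and 100% = reference agonist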
# NTR1 agonist – agonists of human NTR1, primary screen, imaging, U2OS cells, beta-arrestin-GFP, high content. Neurotensin receptor type 1 (Homo sapiens), P30989. NTR1-U2OS beta-arrestin-GFP spot imaging, agonist mode. activation, % at 20 µM. 0.17% of 330,000 active;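 active means activation at or above 40% of the spot to cytoplasm intensity ratio, with at least 20 cells analyzed; inconclusive means wells under 20 cells, flagged as cytotoxic or low count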;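 further: 0% = DMSO without peptide and 100% = 100 nM NTR1 peptide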
# Target sequence (P30989 whole entry, looked up): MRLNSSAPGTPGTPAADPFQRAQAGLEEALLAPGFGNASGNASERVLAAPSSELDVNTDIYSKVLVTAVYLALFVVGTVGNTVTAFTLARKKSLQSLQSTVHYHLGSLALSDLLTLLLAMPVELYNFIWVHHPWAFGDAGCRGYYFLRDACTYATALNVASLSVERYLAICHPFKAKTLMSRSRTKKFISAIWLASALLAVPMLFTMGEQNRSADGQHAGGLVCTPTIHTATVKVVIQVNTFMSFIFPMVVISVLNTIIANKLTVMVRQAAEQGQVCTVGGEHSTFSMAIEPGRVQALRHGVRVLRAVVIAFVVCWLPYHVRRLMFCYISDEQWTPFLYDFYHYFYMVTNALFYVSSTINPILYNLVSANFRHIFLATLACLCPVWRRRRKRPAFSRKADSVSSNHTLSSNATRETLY
# JMH597 growth rt – Vibrio harveyi growth inhibition, confirmation, counter-screen for AI-2 quorum sensing project, JMH597 strain, OD600 absorbance; shares compounds with AI-2 QS mod; 9 h; lacks LuxN and CqsS sensors; growth inhibition, % at 7.5 µM; 1% of 750 active; AID 2726, 2010;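 active means every replicate shows growth inhibition above 50%; inconclusive means at least half, but not all, replicates pass that cutoff; inactive means fewer than half of replicates pass it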
# BB721 lum counter – luminescence inhibition in constitutive-on V. harveyi, confirmation, counter-screen for LuxS inhibitor project, strain BB721, luminescence readout | inhibition, % at 7.5 µM | Vibrio harveyi BB721 luminescence, 9 h | shares compounds with AI-2 QS mod | 95% of 750 active | AID 2727, 2010;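 active means inhibition above about 80% in every replicate, not just on average, limit read from the data; inconclusive means at least half of replicates past the limit, but not all; inactive means fewer than half of replicates past the limit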
# BB721 growth rt – growth inhibition of V. harveyi BB721, confirmation, cytotoxicity control for AI-2 quorum sensing inhibitors, strain BB721, absorbance OD600; shares compounds with AI-2 QS mod; Vibrio harveyi BB721 growth, 9 h; growth inhibition, % at 7.5 µM; 3% of 750 active; AID 2728, 2010;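 active means every replicate shows growth inhibition above 50%; inconclusive means at least half but not all replicates above 50% inhibition; inactive means under half of replicates above 50% inhibition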
# AI-2 QS JMH597 – Vibrio harveyi AI-2 signaling luminescence modulation – JMH597 strain, confirmation | shares compounds with AI-2 QS mod | Vibrio harveyi JMH597 AI-2 quorum sensing luminescence, 9 h; luxN and CqsS knockout, AI-2 only | inhibition, % at 7.5 µM | 97% of 750 active | AID 2736, 2010;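 active means every replicate shows more than 75% inhibition of signal versus neutral control wells; inconclusive means half to three quarters of replicates exceed 75% inhibition; inactive means fewer than half of replicates exceed 75% inhibition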
# Active calls of the source: *; ? = inconclusive; . = no result given.
SMILES,GRIN3A LBD mod,AI-2 QS mod,Cardio protect,Mot1-301 SUMO,AHR activator,NTR1 agonist,JMH597 growth rt,BB721 lum counter,BB721 growth rt,AI-2 QS JMH597
O=C(CN1C(=O)NC2(CCOc3ccccc32)C1=O)Nc1ccc(F)c(F)c1F (centres undefined),-4,-79*,6,-5,3,-2,-6,87*,-8,91*
Cc1cccc(-n2ncc3c2CCCC3NC(=O)C2=CC(=O)CC(C)(C)O2)c1C (centres undefined),3,18,-17,75,0,0,.,.,.,.
CC(=O)c1cccc(NC(=O)CN2C(=O)c3ccccc3C2=O)c1,2,-96*,2,8,-2,0,4,99*,1,100*
COc1c(NC=O)c2c(c([N+](=O)[O-])c1OC)C(=O)OC2,-1,.,8,.,.,.,.,.,.,.
COC(=O)c1ccc(C)c(NC(=O)Cn2cnc3ccccc3c2=O)c1,-3,-86*,1,-8,1,0,-16,94*,-18,96*
COc1ccc(CNc2ccc(C(=O)O)cc2)cc1,-1,-95*,0,-9,4,1,18,99*,-3,99*
O=C(CNC(=O)Cc1ccccc1)NCC(=O)OCC(=O)c1ccc(F)cc1,2,5,-1,8,3,4,.,.,.,.
O=C(NCc1nc(-c2ccc(C(F)(F)F)cc2)no1)c1cccs1,-6,-94*,-6,-2,-2,0,-19,96*,-13,97*
O=C(O)c1ccc(-c2nc3ccccc3s2)o1,0,12,-4,-13,4,5,.,.,.,.
Cc1cc(C)nc(-n2nc(C)cc2NC(=O)c2cccc(S(=O)(=O)N(C)C)c2)n1,2,26,.,-8,3,0,.,.,.,.
Nn1c(SCc2ccc([N+](=O)[O-])cc2)nc2ccccc2c1=O,-4,-97*,0,26,-1,5,-8,97*,-1,97*
O=C(Nc1c2c(nn1-c1ccc([N+](=O)[O-])cc1)CS(=O)(=O)C2)c1ccco1,-2,13,0,2,-1,0,.,.,.,.
Cc1cc(C)n(-c2ccc(NC(=O)C3CCCCN3C(=O)c3ccoc3C)cc2)n1 (centres undefined),2,9,0,1,3,1,.,.,.,.
O=C(Nc1cccc(F)c1)/C(=C/c1ccco1)NC(=O)c1ccco1,0,-3,5,397,28,0,.,.,.,.
Clc1ccc(-c2noc(COc3ccccc3)n2)cc1,2,?,-14,51,-2,7,1,86*,15,94*
CC(=O)CCC(=O)CNC(=O)CC[C@H]1O[C@@H](n2ccc(=O)[nH]c2=O)[C@H](O)[C@@H]1O,.,.,1,.,.,.,.,.,.,.
Cn1c(SCC(=O)Nc2ccc3c(c2)OCO3)nnc1C(F)(F)F,0,.,5,6,28,1,.,.,.,.
CCCNS(=O)(=O)c1cc(CN2C(=O)c3cccnc3C2=O)ccc1OC,0,8,5,12,0,1,.,.,.,.
Clc1cccc(CSc2nnc(-c3c[nH]c4ccccc34)o2)c1,16*,-88*,1,8,52*,17,22,93*,22,95*
O=C(CN1C(=O)NC2(CCc3ccccc32)C1=O)Nc1cccc(F)c1 (centres undefined),-1,-84*,0,-14,6,0,-2,92*,16,95*
Oc1oc(-c2ccccc2)nc1C=Nc1ccccc1,-32,11,2,1,5,1,.,.,.,.
CC1(c2ccccc2)NC(=O)N(CC(=O)NC(=O)NCc2ccco2)C1=O (centres undefined),1,-82*,-8,-21,-1,1,-16,88*,-6,92*
CCCCC1(c2ccc(F)cc2)NC(=O)N(CC(=O)N2CCN(C(=O)c3ccco3)CC2)C1=O (centres undefined),1,8,2,3,-2,-1,.,.,.,.
COc1ccc(Oc2cn[nH]c2-c2ccc(O)cc2O)cc1,15*,-90*,7,7,11,-1,?,97*,?,98*
O=C(COC(=O)c1ccco1)c1ccccc1,-5,-6,-13,-21,0,-2,.,.,.,.
SMILES,GRIN3A LBD mod,AI-2 QS mod,Cardio protect,Mot1-301 SUMO,AHR activator,NTR1 agonist,JMH597 growth rt,BB721 lum counter,BB721 growth rt,AI-2 QS JMH597
COc1cccc(C(=O)O)c1OS(=O)(=O)c1ccc(C)cc1,.,.,4,.,.,.,.,.,.,.
Cc1ccc(Cn2ncn(-c3ccccc3)c2=O)cc1,0,?,4,.,1,0,4,95*,26,97*
CCN(CC)S(=O)(=O)c1cc([N+](=O)[O-])ccc1N=Nc1c(O)[nH]c2ccccc12,18*,27,-5,5,7,.,.,.,.,.
O=C(NCc1ccccc1)NC1CCCCC1,0,-70,-6,0,5,-1,.,.,.,.
CN(C)S(=O)(=O)c1ccc(NC(=O)CN2CCc3ccccc32)cc1,1,-92*,-5,-18,7,0,-17,96*,-8,97*
COc1ccc(CC(=O)Nc2ccc(S(=O)(=O)Nc3ncccn3)cc2)cc1,-3,-91*,14,-19,0,1,0,93*,21,96*
O=C(c1ccc2c3n(nc2c1)-c1ccccc1CO3)N1CCCCC1,1,-84*,-10,-44,6,1,25,89*,26,95*
Cc1cccc(CSc2nnc(-c3ccccn3)n2N)c1,2,-90*,0,0,0,1,-4,92*,3,94*
Oc1ccc(Cl)cc1CNc1cnc2ccccc2c1,-6,-97*,-14,-21,3,10,14,99*,15,100*
O=C(Cc1c(F)cccc1Cl)NNC(=O)c1ccc(Br)s1,1,.,10,22,1,1,.,.,.,.
COc1ccccc1C(=O)NC(=O)Nc1c(C)cc(C)cc1C,1,13,-1,1,3,-1,.,.,.,.
